Test results reported in ChEMBL document CHEMBL4513216, “Probing the Open Global Health Chemical Diversity Library for Multistage-Active Starting Points for Next-Generation Antimalarials” (ACS Infect Dis, 2020).
Screen size: about 68,000 compounds; about 2,700 (4%) showed an effect of 50% or more. Only a selection was taken, and strong results are over-represented in it overall.

test system: Plasmodium berghei; assay: Screen against P. berghei liver stage (PbLuc), transformed with Luciferase, at 2uM; assay type: functional, HepG2; details: tested at 2 uM

In order of falling INHIBITION:
1. Cc1cccc(CN2CCN(c3nc(CO)cs3)CC2)c1  86.36%
2. Cc1ccc2cc(C3(O)CCN(C(=O)CSC(C)C)CC3)ccc2n1  70.17%
3. COC1CC2(CCN(Cc3ccc4c(c3)OCO4)CC2)C1  69.22%
4. CC(C)OCCCNC(=O)C1CCC(=O)N(C2CCCC2)C1 (stereo not drawn)  68.61%
5. C[C@H]1C[C@H]2CN(C(=O)CCc3ccccc3)CC[C@H]2O1  65.32%
6. CC(C)(C)n1ncc2c1CCCC2NCc1ccc2c(c1)CCO2 (stereo not drawn)  64.67%
7. CN(Cc1ccncc1)C1COC2(CCN(Cc3nccn3C)CC2)C1 (stereo not drawn)  64.31%
8. COc1cccc(CC(=O)N2CCCC(n3nc(C)cc3C)C2)c1 (stereo not drawn)  62.75%
9. CCn1cc(CN2CCCN(C(=O)C3=NN(C)C(=O)CC3)CC2)cn1  59.73%
10. CC(C)COC1CC2(CCN(Cc3nccn3C)CC2)C1  58.93%
11. CSCCCNC(=O)C1CCC(=O)N(C2CCCC2)C1 (stereo not drawn)  56.49%
12. Cn1ncc2c1CCCC2NCc1ccc(Br)s1 (stereo not drawn)  54.86%
13. O=C(NCCN1CCCCC1=O)C1CCC(=O)N(C2CCCC2)C1 (stereo not drawn)  54.29%
14. Cc1ccc2cc(C3(O)CCN(C(=O)[C@@H]4CCCCN4)CC3)ccc2n1  53.98%
15. Cc1cc(-c2nc(-c3cccc(CN4CCOCC4)c3)no2)no1  53.19%
16. COc1ccc(CC(=O)N2CCCC(n3nc(C)cc3C)C2)cc1 (stereo not drawn)  52.87%
17. CC(C)Oc1ccc(C(=O)N2CC[C@H](O)[C@@H](n3ccnc3)CC2)cc1  52.69%
18. COC1CC2(CCN(Cc3nccn3C)CC2)C1  52.66%
19. CCCOC(C)C(=O)N1CCC(O)(c2ccc3nc(C)ccc3c2)CC1 (stereo not drawn)  52.66%
20. COc1cc(N2CCC3(CC2)CC(N2CCOCC2)C3)ncn1  52.36%
21. COCCCNc1c(C#N)c2c(c3nncn13)CN(C)CC2  52.23%
22. CCCNC(=O)C1(CC2CC(c3ccccc3OC)=NO2)CCOCC1 (stereo not drawn)  51.57%
23. Cc1cccc(CNC2CCCc3c2cnn3C)c1 (stereo not drawn)  51.21%
24. Cc1noc(C)c1CN1CCc2ncnc(-c3ccc(F)cc3)c2CC1  49.45%
25. Cc1cccc(-n2ncc3c2CCCC3NCC(C)(C)CO)c1C (stereo not drawn)  45.82%
26. OCc1csc(N2CCN(Cc3cccc(F)c3)CC2)n1  45.82%
27. CS(=O)(=O)c1ccc(C(=O)NCc2nc3cc(F)ccc3[nH]2)cc1  44.61%
28. COc1cccc(S(=O)(=O)NC(=O)CCC2CCCC2)c1  37.68%
29. OCc1csc(N2CCCN(Cc3ccc(F)cc3)CC2)n1  36.28%
30. COc1ncc(CN(C)C2CCN(C(C)C)CC2)cn1  36.08%
31. Cc1c(-c2nc(-c3cccc(CN4CCOCC4)c3)no2)cnn1C  35.56%
32. CC1c2ncc(CNC(=O)C3CC3)n2CCN1CC1CCC1 (stereo not drawn)  35.07%
33. COc1cc(N2CCC3(CC2)CC(N2CCOCC2)CO3)ncn1 (stereo not drawn)  34.24%
34. Clc1cccc(C[C@@H]2NCCC[C@@H]2Nc2ccccc2)c1  33.95%
35. Cc1noc([C@@H]2C[C@H]3CN(C(=O)C4CCN(C)CC4)C[C@H]3O2)n1  33.12%
36. CCS(=O)(=O)CCN1CCC(N(C)Cc2ncc(C)o2)C1 (stereo not drawn)  31.55%
37. CCOCCNC(=O)c1ccc(OC)cc1I  30.48%
38. CC(C)OCCNC(=O)C1CCC(=O)N(C2CCCC2)C1 (stereo not drawn)  28.95%
39. O=C(Cc1ccon1)NC1CCCN(c2ccccc2F)C1=O (stereo not drawn)  28.73%
40. Cc1ccc(CNC2CCCc3c2cnn3C)s1 (stereo not drawn)  28.51%
41. CCS(=O)(=O)N1CCC2(CC1)CC(COC)N(c1ncccn1)C2 (stereo not drawn)  28.45%
42. Cn1ccnc1CN1CCC2(CC1)CC(Oc1cccnc1)C2  24.83%
43. Cn1ccnc1CN1CCC2(CC1)COC2  24.23%
44. CN(Cc1ccncc1)C1COC2(CCN(Cc3ccccn3)CC2)C1 (stereo not drawn)  23.59%
45. COC1COC2(CCN(Cc3ccc4c(c3)OCO4)CC2)C1 (stereo not drawn)  22.16%
46. COCCC(=O)N1CC[C@@H]2O[C@@H](C)C[C@H]2C1  22.01%
47. Cc1cc(C)n(CC2CCCCN2CCC(=O)Nc2cc(C)on2)n1 (stereo not drawn)  21.39%
48. CSCCNC(=O)C1CCC(=O)N(C2CCCC2)C1 (stereo not drawn)  21.24%
49. CCn1cc(CN2CCCN(C(=O)c3cccn3C)CC2)cn1  19.18%
50. COCCNc1c(C#N)c2c(c3nncn13)CN(C)CC2  18.59%
51. Cn1cc(CNC2CCc3c(ccc(=O)n3Cc3cccnc3)C2)cn1 (stereo not drawn)  17.69%
52. CCCN(Cc1ccccc1O)S(=O)(=O)C(C)CC (stereo not drawn)  17.48%
53. CCOC1CC2(CCN(Cc3nccn3C)CC2)C1  16.98%
54. Nc1cc2c(nn1)CCN(C(=O)C1CCc3ccccc31)C2 (stereo not drawn)  16.89%
55. Cc1cnc(-c2nc(-c3cccc(CN4CCOCC4)c3)no2)cn1  15.74%
56. O=C(Cc1nc(-c2ccncc2)n[nH]1)NCCCN1CCOCC1  15.46%
57. Cc1cc(C)n(C2CCCN(C(=O)Cc3cccc(F)c3)C2)n1 (stereo not drawn)  14.06%
58. COCC1CC2(CCN(Cc3nccn3C)CC2)CN1c1ncccn1 (stereo not drawn)  12.88%
59. N#Cc1cccc(CN2CC3(CCCCN3c3cccnc3)CC2=O)c1 (stereo not drawn)  12.57%
60. Cc1n[nH]c(C)c1CCC(=O)NCC1COc2ccccc2C1 (stereo not drawn)  11.19%
61. O=C(NCCn1cccc1)C1CCC(=O)N(C2CCCC2)C1 (stereo not drawn)  10.75%
62. CC(C)n1c(=O)c2sccc2n(CC(=O)Nc2ccccc2)c1=O  10.62%
63. CN1CCCC(CCC(=O)N2CCc3c(nc(CC4CC4)[nH]c3=O)C2)C1 (stereo not drawn)  10.1%
64. O=C(NCC(F)(F)F)C1CCC(=O)N(C2CCCC2)C1 (stereo not drawn)  9.13%
65. Cc1ccc2cc(C3(O)CCN(C)CC3)ccc2n1  8.88%
66. Cc1ccc2cc(C3(O)CCN(C(=O)CN4CCCC4)CC3)ccc2n1  8.65%
67. Cc1oncc1C(=O)NCC(c1ccccc1Cl)N1CCOCC1 (stereo not drawn)  8.6%
68. CN(C)CC(c1ccccc1)N(C)C(=O)c1cccc(NCC(=O)O)c1 (stereo not drawn)  8.26%
69. COC(C)(C)CNC(=O)C1CCC(=O)N(C2CCCC2)C1 (stereo not drawn)  8.03%
70. Cc1ccc2cc(C(=O)N3CCN(C(=O)N(C)C)CC3)ccc2n1  7.02%
71. COc1ccc(CC(=O)N2CCCC(n3nc(C)cc3C)C2)cc1F (stereo not drawn)  6.3%
72. Cc1ccc(CC(=O)N2CCCC(n3nc(C)cc3C)C2)cn1 (stereo not drawn)  5.59%
73. Cc1cc(C)n(C2CCCN(C(=O)c3ccnc(N(C)C)c3)C2)n1 (stereo not drawn)  3.17%
74. C=C(C)CNC(=O)C1CCC(=O)N(C2CCCC2)C1 (stereo not drawn)  2.52%
75. Cc1nn(C)c2cnn(Cc3ccc(C(=O)N4CCN(C)CC4)o3)c12  1.33%
76. CCc1cccc(OCC(=O)NC(C)c2nnc3n2CCC3)c1 (stereo not drawn)  0.31%
77. Cc1cccc(CNC2CCCc3c2cnn3Cc2ccccc2)c1 (stereo not drawn)  -2.26%
78. CCNC(=O)C1(CC2CC(c3ccccc3OC)=NO2)CCOCC1 (stereo not drawn)  -2.93%
79. CN(Cc1ccncc1)C1COC2(CCN(Cc3cccs3)CC2)C1 (stereo not drawn)  -3.11%
80. COCCOCC(=O)N1CCC(O)(c2ccc3nc(C)ccc3c2)CC1  -3.38%
81. Cc1cccc(OCCC(=O)N2CCCN(CC(N)=O)CC2)c1C  -5.2%
82. CC(NC(=O)Nc1ccc(F)c(F)c1)c1nc[nH]n1 (stereo not drawn)  -5.51%
83. CC(C)(C)c1nc(CC(=O)Nc2cnccc2O)cs1  -5.75%
84. O=C(c1cccnc1)N1CCOC(c2ccc(-c3cncnc3)cn2)C1 (stereo not drawn)  -6.04%
85. c1cc(CCNc2ccc(CC3CCNC3)cn2)ccn1 (stereo not drawn)  -6.19%
86. COCc1ccc(C(=O)N2CC[C@H](O)[C@@H](n3ccnc3)CC2)cc1  -7.01%
87. CCn1ncc2c1CCCC2NCc1ccc2c(c1)CCO2 (stereo not drawn)  -7.81%
88. CN1CCc2c(C#N)c(NCCCO)n3cnnc3c2C1  -9.74%
89. NC(=O)COc1ccc(C(=O)N2CCCC(n3ccnc3)C2)cc1 (stereo not drawn)  -10.05%
90. Cc1cc(C)n(C2CCCN(C(=O)Cc3ccc(C#N)cc3)C2)n1 (stereo not drawn)  -11.34%
91. Cc1ccc(CNC(=O)Nc2nccs2)cn1  -11.83%
92. O=C(c1ccccc1-c1nnn[nH]1)N1CCOC(C(F)(F)F)C1 (stereo not drawn)  -12.13%
93. CC(C)(C)n1ncc2c1CCCC2NCc1ccc2c(c1)OCCO2 (stereo not drawn)  -12.39%
94. CCOC(=O)N1CC2(CCNCC2)c2cc(Cl)ccc21  -12.43%
95. C[C@H]1C[C@H]2CN(C(=O)CCOc3ccccc3)CC[C@H]2O1  -12.84%
96. Cc1ccc2cc(C(=O)N3CCC(O)(C(F)(F)F)CC3)ccc2n1  -13.42%
97. CC(Cn1cccn1)NC(=O)c1ccsc1 (stereo not drawn)  -18.04%
98. Cn1ncc2c1CCCC2NCc1ccc(Cl)s1 (stereo not drawn)  -21.31%
99. CSC(C)CCN(Cc1ccccn1)Cc1sccc1C (stereo not drawn)  -22.06%
100. Cc1nc(CN2CCCC(Cn3cc(CCO)nn3)C2)c2ccccn12 (stereo not drawn)  -27.82%
101. CC1=Nc2c(c(=O)[nH]n2C2CCCCC2)C(c2cccnc2)S1 (stereo not drawn)  -30.12%
102. CNc1cccc(C2CCCN(C(=O)c3cncs3)C2)n1 (stereo not drawn)  -33.77%
103. Cn1ncc2c1CCCC2NCc1cccc(F)c1 (stereo not drawn)  -33.95%
104. CCn1cc(CN2CCCN(C(=O)CCN3CCCC3=O)CC2)cn1  -35.65%
105. COc1ccccc1C1=NOC(CC2(C(=O)NCCO)CCOCC2)C1 (stereo not drawn)  -39.01%
106. COc1cc(N2CCC3(CC2)CC(N2CCN(C)CC2)CO3)ncn1 (stereo not drawn)  -39.89%
107. CSCCC(C)(O)CNS(=O)(=O)Cc1cccc(C)c1 (stereo not drawn)  -40.82%
108. Cn1cc(-c2nnn3c2COC(CNCc2ccncc2)C3)cn1 (stereo not drawn)  -42.69%
109. CS(=O)(=O)NCCC(=O)N1Cc2cnc(-c3ccccc3)nc2C1  -49.29%
110. O=C(NS(=O)(=O)c1cc(Cl)ccc1Cl)c1cccc2c1OCCO2  -55.23%
111. O=C(NC1CCN(C(=O)C2CCCCC2)C1)c1ccncc1Cl (stereo not drawn)  -56.84%
112. CCOC1COC2(CCN(Cc3ccc4c(c3)OCO4)CC2)C1 (stereo not drawn)  -59.24%
113. CC1=NOC(C(=O)N2CCC(O)(c3ccc4nc(C)ccc4c3)CC2)C1 (stereo not drawn)  -70.57%
